In PubChem BioAssay (EPA / NIEHS) one finds outcome data, which are given here for 38 molecules.

Molecules are shown by their SMILES. Active and inactive are the calls of the source. The calls were made as follows: active = hit-call score of the fitted dose curve at least 0.9, where 1 is the maximum; inactive = score below 0.9.

Read-out in the assay: Cyclin D2 (CCND2), CCND2 (gene 894)
Briefly: LTEA_HepaRG_CCND2: Life Technologies and Expression Analysis (LTEA) Assay for Cyclin D2 (CCND2) using HepaRG (AID 2283449).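 Also: CCND2 transcript measured by TaqMan qRT-PCR and normalised to three housekeeping genes.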 The settings on record: mRNA level, 48 h; actives raise or lower the signal. Summed up: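 HepaRG, 48 h dosing, 8-pt half-log curve from 100 uM, 0.5% DMSO; duplicate wells. Readout: CCND2 transcript by microfluidic qRT-PCR, housekeeping-normalised; bidirectional fit vs DMSO baseline.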
In the case of `CCN(CC)C(=O)c1cc(S(=O)(=O)Cc2ccccc2)c(N2CCC(c3ccccc3)CC2)cc1N(CC)CCN(C)C`, the molecule was called inactive.

For `CCN(Cc1cccc(S(=O)(=O)O)c1)c1ccc(C(=C2C=CC(=[N+](CC)Cc3cccc(S(=O)(=O)O)c3)C=C2)c2ccccc2S(=O)(=O)[O-])cc1`, the call was inactive.

As for `O=C(OCCCCCCOC(=O)c1ccccc1)c1ccccc1`, the call was inactive.

As for `CCCCCCCCCC(=O)O`, the outcome was inactive.

Turning to `CN(C)C(=O)C1(N2CCCCC2)CCN(CC[C@@]2(c3ccc(Cl)c(Cl)c3)CN(C(=O)c3ccccc3)CCO2)CC1`, the call was inactive.

Regarding `CC[C@H](NC(=O)c1cc(F)ccc1NS(=O)(=O)c1cccc2cccnc12)c1ccccc1`, the result was inactive.

As for `CN(C)c1ccc(C(=C2C=CC(=[N+](C)C)C=C2)c2ccc(N(C)C)cc2)cc1`, the outcome was inactive.

Regarding `Cc1ncc(CO)c(CO)c1O`, the molecule was classed as inactive.

`CCCCCCCCCCCCO`: the outcome was inactive.

For the molecule `Cc1cccc2ccccc12`, the result was inactive.

Regarding `O=CCCCC=O`, the molecule was called inactive.

With `CC(C)(C)c1csc(-c2cc3cc(OCc4ccccc4CC(=O)O)ccc3o2)n1`, the call was inactive.

In the case of `O=C(O)c1ccccc1C(=O)OCc1ccccc1`, the molecule was classed as inactive.

On to `CN1C(=O)CC[C@H]1c1cccnc1`, for which the molecule was called inactive.

Consider `O=C=NCCCCCCN=C=O`, for which the call was inactive.

In the case of `CC1=CC(=O)/C(=C(/C)O)C(=O)O1`, the molecule was called inactive.

For `CCCOC(=O)c1cc(O)c(O)c(O)c1`, the molecule was classed as inactive.

As for `CCCCCc1ccc(N)cc1`, the molecule was classed as inactive.

For `COc1cc(C(=O)NC2CCN(C)CC2)ccc1Nc1ncc2c(n1)N(C1CCCC1)CC(F)(F)C(=O)N2C`, the result was inactive.

Regarding `CCOC(=O)O[C@H](C)OC(=O)c1ccc2c(c1)cc(C(=O)NC1CCN(C(C)C)CC1)n2Cc1cc(-c2ccc(Cl)s2)on1`, the molecule was called inactive.

Regarding `Oc1ccccc1`, the call was inactive.

Take `CC[C@@H]1C[C@H](N(Cc2cc(C(F)(F)F)cc(C(F)(F)F)c2)C(C)=O)c2cc(C(F)(F)F)ccc2N1C(=O)OC(C)C`: the molecule was called inactive.

For `Cc1cc(F)ccc1-c1cc(N2CC[C@@H](O)[C@H]2CO)ncc1N(C)C(=O)C(C)(C)c1cc(C(F)(F)F)cc(C(F)(F)F)c1`, the outcome was inactive.

Turning to `c1ccc(C[n+]2cccc3ccccc32)cc1`, the result was inactive.

On to `CCCCCCCCOc1ccc(C(=O)c2ccccc2)c(O)c1`, for which the outcome was inactive.

With `CCO[Si](CCCNC(N)=O)(OCC)OCC`, the outcome was inactive.

In the case of `COCC(C)OCC(C)OCC(C)O` (stereo not drawn), the result was inactive.

As to `c1ccc2n[nH]nc2c1`, the molecule was classed as inactive.

For the molecule `c1ccc2ccccc2c1`, the molecule was classed as inactive.

Regarding `O=c1ccc2ccccc2o1`, the call was inactive.

Turning to `NCc1cccc(C2CCN(C(=O)c3ccc(C#Cc4ccccc4F)o3)CC2)c1`, the call was inactive.

As to `O=C1O[C@H]([C@@H](O)CO)C(O)=C1O`, the result was inactive.

Turning to `CCCCCCCCCCCO`, the call was inactive.

Regarding `CCCCOC(=O)CC(CC(=O)OCCCC)(OC(C)=O)C(=O)OCCCC`, the outcome was inactive.

Turning to `CC(C)(O)c1ccc(CNC(=O)c2cccnc2Oc2ccc3nonc3c2)cc1`, the result was inactive.

Turning to `CN(C[C@@H](CC[N+]12CCC(C3CCCCC3)(CC1)CC2)c1ccc(Cl)c(Cl)c1)C(=O)c1cc(C(F)(F)F)cc(C(F)(F)F)c1`, the result was inactive.

With `OCCO`, the call was inactive.

As to `Cc1occc1C(=O)Nc1ccc(C(=O)N2CCC(F)(F)/C(=C\C(=O)N3CCC(N4CCCCC4)CC3)c3ccccc32)cc1`, the outcome was inactive.
